USP2a inh – inhibitors of human ubiquitin-specific protease USP2a. USP2 core, Ub-CHOP2 coupled fluorogenic reporter, 485/531. Potency, µM (titrated, usually from 38.3 µM), for inactives: at the top dose activity change, negative = inhibition, usual class: inhibitors. 330,000 tested, 0.01% active;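 further: potency means the concentration at half of the fitted maximal effect; plate controls were DMSO wells for no effect and full inhibition by NEM control for full effect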
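USP2 core (10nM final) preincubated 30min RT with compound in 20mM Tris-HCl pH 8.0, 2mM CaCl2, 2mM beta-mercaptoethanol, 0.05% CHAPS; 25nM Ub-CHOP2 plus 25nM reporter substrate added, fluorescence (Ex485/Em531) read after 60min.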
Pin1 inh – inhibitors of human Pin1. Pin1 FP peptide displacement, HiFluor488, 10 min. Potency, µM (highest dose often 115 µM), without a hit: top-dose activity, negative = inhibition, usual class: inhibitors. 390,000 tested, 0.009% active. AID 504891; active means well fitted inhibition curve with a large enough effect in the polarisation, with a control signal flat, not every such curve was filed as active; inconclusive means small, poorly fitted or top-dose-only effect, or effect the other way, or a change in a side signal; inactive means no such curve, though single readings can be large or run the other way; the % refers to the polarisation; further: potency means the concentration at half of the fitted maximal effect; on the % scale 0 is the no-effect control and ±100 the full control effect
Target sequence (Q13526 whole entry, looked up): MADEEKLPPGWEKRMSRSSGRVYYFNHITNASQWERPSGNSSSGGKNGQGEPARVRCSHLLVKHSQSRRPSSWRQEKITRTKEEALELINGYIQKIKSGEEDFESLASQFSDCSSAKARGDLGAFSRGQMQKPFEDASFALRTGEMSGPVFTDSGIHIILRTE
Integrin act MD – integrin-mediated muscular dystrophy alleviation activation. 350,000 tested, 0.064% active. alpha7betagal myoblasts, beta-gal FDG fluorescence, 48 h. Potency, µM (top dose mostly 38.3 µM), without a hit: at the highest dose activation, actives largely listed as activators;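 further: potency means the concentration at half of the fitted maximal effect; 100% = response of the positive control SU9516; nearly all actives have a fitted effect of over 60% in size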
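Alpha7betagal+/- myoblasts (passage 13) were plated 16-24 hr, then exposed to compounds (1:260 dilution of DMSO stock) for 48 hours at 37C. After MPER lysis, β-galactosidase reporter activity was read as FDG fluorescence (ex 480/em 540) after 30 minutes.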
PKM2 act – PKM2 (human) enzyme activation; P14618; purified PKM2, Kinase-Glo ATP luminescence, activation; response scale: 0% is enzyme alone, no compound; Potency, µM (doses to about 57.5 µM), for inactives: at the highest dose activation, hits mostly activators; 260,000 tested, 0.34% active; AID 1631; further: potency means the concentration at half of the fitted maximal effect; on the % scale 0 is the no-effect control and ±100 the full control effect; nearly all actives have a fitted effect of over 55% in size
Target sequence (P14618 whole entry, looked up): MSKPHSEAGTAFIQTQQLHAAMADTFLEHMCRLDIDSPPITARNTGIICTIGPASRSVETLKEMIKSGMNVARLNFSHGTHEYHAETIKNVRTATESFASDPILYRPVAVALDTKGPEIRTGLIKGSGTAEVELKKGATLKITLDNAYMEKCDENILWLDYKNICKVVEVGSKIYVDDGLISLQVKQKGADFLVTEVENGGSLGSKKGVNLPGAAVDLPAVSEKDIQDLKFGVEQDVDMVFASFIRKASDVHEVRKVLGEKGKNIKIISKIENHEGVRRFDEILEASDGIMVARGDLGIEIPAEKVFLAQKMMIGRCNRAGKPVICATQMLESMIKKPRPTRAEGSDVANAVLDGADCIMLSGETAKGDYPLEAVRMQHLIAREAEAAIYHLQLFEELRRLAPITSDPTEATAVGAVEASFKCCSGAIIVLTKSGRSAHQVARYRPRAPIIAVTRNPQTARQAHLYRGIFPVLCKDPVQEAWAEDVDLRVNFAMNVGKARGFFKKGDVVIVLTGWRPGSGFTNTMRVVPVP
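Kinase-Glo luminescence reports ATP generated from ADP (0.1 mM) and PEP (0.5 mM) by purified hPK-M2 after 1 h at room temperature, pH 7.2 imidazole buffer; intermediate enzyme activity allows detecting inhibitors and activators.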
IL2 activator – activators of IL-2; IL-2 activation reporter assay, cell-based qHTS; stimulated with anti-CD3/CD4/CD28 beads; in transgenic mouse T cells; activation, % (series mostly up to about 46 µM); 360,000 tested, 0.065% active; in the data active means activation above about 50%; inconclusive means mostly about 30% to 49%; further: 0% is about no effect
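Unstimulated transgenic mouse T cells; 60-min compound exposure; bead-based TCR/CD4/CD28 stimulation; 18 h culture, 37 degrees C; dual fluorescence (EGFP, DsRed) plate cytometry.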
ClpP mod – qHTS Assay for Activators of ClpP; ATP-dependent Clp protease proteolytic subunit (Bacillus subtilis (strain 168)), P80244; purified B. subtilis ClpP, FRET peptide cleavage, 20 min; Potency, µM (titrated, usually from 57.5 µM), inactives show at the top dose activity change, negative = active; 340,000 tested, 1.9% active; active means well fitted falling curve with a large enough effect; inconclusive means small, poorly fitted or top-dose-only effect; inactive means no such curve, though single readings can be large or run the other way; further: potency means the concentration at half of the fitted maximal effect; the source files actives as falling curves though it sought activators and does not explain the sign; nearly all actives have a fitted effect of over 65% in size
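FRET quenching reversal measured ClpP activation: 10 microg/mL B. subtilis ClpP at pH 8 with the FRET-FV decapeptide, read at 430 nm after 320 nm excitation. The 20-min minus 0-min signal was scaled between DMSO/no-enzyme wells and ADEP (5.8 microM final).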
HeLa viability – reduces HeLa cell viability in PKM2 activator counter-screen. shares compounds with PKM2 act. activity change, negative = cytotoxicity, % at 57.5 µM. 230 tested, under 10 active. HeLa viability, CellTiter-Glo ATP luminescence, 24 h; further: % of control where 0% means no effect
* marks the source's active call; other numbers are inactive results; ? = inconclusive; / = no result given; [ ] = another dose, or the depositor's remark. An excerpt weighted towards active compounds, which were near 1.9% of everything screened. Unless noted, the call rests on the fitted dose curve; in most records, active means well fitted curve in the direction sought with a large enough effect; inconclusive means small, poorly fitted or top-dose-only effect, or another doubt; inactive means no such curve, though single readings can be large; an effect the other way counts as inactive or inconclusive.

SMILES	USP2a inh	Pin1 inh	Integrin act MD	PKM2 act	IL2 activator	ClpP mod	HeLa viability
Cc1nn(C)cc1C(C)NC(=O)c1cc(COc2c(F)cccc2F)on1 (stereo unspecified)	2%	6%	5%	-3%	0	0%	/
Cc1ccc(NC(=O)CSC2=C(C#N)C(c3ccco3)C3=C(CCCC3=O)N2)cc1 (stereo unspecified)	-3%	-1%	-23%	4.5µM*	0	-7%	-3
O=C1c2ccccc2C(=O)N1c1noc2ccccc12	/	2%	/	/	/	/	/
COc1ccccc1C(=O)N(c1ccc(C)cc1)S(=O)(=O)c1ccc(Cl)cc1	/	2%	/	/	/	0%	/
C=C1C=C(C(F)F)n2ncc(C(=O)NCc3ccc(Cl)cc3Cl)c2N1	/	/	/	/	/	13%	/
Cc1ccc(NC(=O)Cn2sc3nc(C)cc(C)c3c2=O)c(Cl)c1	1%	3%	2%	3.5µM*	0	-4%	?
Cc1ccc(NS(=O)(=O)c2ccc3oc(=O)ccc3c2)cc1Cl	0%	-1%	5%	1µM*	0	-1%	-4
COc1cc(NC(=O)CSc2nnc3c(n2)[nH]c2ccc(S(=O)(=O)NC(C)C)cc23)cc(OC)c1OC	5%	4%	-3%	0.79µM*	-1	1%	-18
CC(C)CCn1c(SC(C)C#N)nc2ccccc2c1=O (stereo unspecified)	/	3%	/	/	/	-2%	/
CC(Sc1ncc(C#N)c(N)n1)C(=O)Nc1ccccc1 (stereo unspecified)	4%	9%	-7%	4.5µM*	-1	-1%	-1
COc1ccc(-c2cc(C(=O)N/N=C/c3cc(OC)c(OC)cc3OC)c3ccccc3n2)cc1	/	4%	20%	/	-1	-7%	/
O=C(CCCn1c(=S)[nH]c2cc3c(cc2c1=O)OCO3)NC1CC1	1%	-9%	0%	2.8µM*	-2	-2%	-5
COc1ccc(-c2cn3c(n2)CCC3)cc1	1%	-2%	-10%	-4%	1	-8%	/
CC(C)(C)c1ccc(CN2N=Nc3ccccc3S2(=O)=O)cc1	-8%	0%	-76%	3.2µM*	-2	0%	?
COC(=O)c1cc2c(s1)c1cnn(Cc3ccccc3F)c(=O)c1n2C	-1%	/	/	/	/	/	2[23.3 µM]
COc1ccc(S(=O)(=O)N2CCN(S(=O)(=O)c3ccc(OC)cc3)CC2)cc1	0%	1%	/	/	/	/	-3
CN(c1ccccc1)S(=O)(=O)c1cccc(C(=O)NCCc2ccc(O)c(O)c2)c1	1%	-1%	-10%	1.4µM*	-1	/	-22
Cc1cc2c(s1)c1cnn(Cc3ccc(C(F)(F)F)cc3F)c(=O)c1n2C	/	0%	/	/	/	/	18
CCc1nn2c(=O)cc(N3C(C)CNCC3C)nc2s1 (stereo unspecified)	/	6%	/	/	/	/	/
O=c1c2[nH]c3ccccc3c2ncn1CCN1CCNCC1	-2%	-3%	4%	-1%	-2	?	/
COc1ccc(N2C(=O)c3ccccc3NC2c2cccnc2)cc1 (stereo unspecified)	1%	4%	?	-2%	-5	-3%	/
O=S(=O)(c1cccs1)N1CCN(S(=O)(=O)c2cccs2)CC1	3%	-5%	1%	0.4µM*	2	/	-6
Cc1cc2c(s1)c1c(C)nn(Cc3ccccc3F)c(=O)c1n2C	-7%	/	/	/	/	/	-3
COc1cc2ccccc2cc1C(=O)OCC(=O)Nc1ccc(Br)cc1	/	/	/	/	/	4%	/
CCCN1CCC(=O)N(CCSc2ccc(Br)cc2)CC1	/	-1%	/	/	/	/	/
SMILES	USP2a inh	Pin1 inh	Integrin act MD	PKM2 act	IL2 activator	ClpP mod	HeLa viability
COc1ccc(CN2[C@@H](CC(=O)O)c3ccc(/C=C/C(=O)O)cc3S2(=O)=O)cc1	/	/	/	/	/	0%	/
N#CC(C#N)=C1c2cc(S(N)(=O)=O)ccc2-c2ccc(S(N)(=O)=O)cc21	-1%	2%	-17%	0.71µM*	1	1%	0
CC(C)(C)C(=O)NNC(=O)COc1ccc2ccccc2c1Br	3%	1%	4%	2%	2	-1%	/
O=S(=O)(c1c(F)cccc1F)N1CCN(S(=O)(=O)c2c(F)cccc2F)CC1	/	5%	/	/	/	/	-17
O=C(c1ccc2c(=O)n(Cc3ccco3)c(=S)[nH]c2c1)N1CCN(Cc2ccccc2)CC1	-2%	7%	-26%	0.63µM*	-1	0%	-2
COc1ccc(NS(=O)(=O)c2cc3c(cc2C)NC(=O)CO3)c(OC)c1	1%	3%	-16%	7%	-1	0%	/
Cc1cccc(NS(=O)(=O)c2cc3c(cc2C)n(C)c(=O)c(=O)n3C)c1	1%	1%	0%	0.4µM*	-4	-2%	-25
COc1cccc(NC(=O)CSc2nnc3cc(C)nc(N)n23)c1	0%	0%	-15%	1.8µM*	1	/	0
Cc1cc2c(s1)c1cnn(Cc3ccc(-c4ccccc4)cc3)c(=O)c1n2C	/	-6%	/	/	/	/	-1
CCc1nnc(NC(=O)CSc2nnc(-c3ccc(NS(=O)(=O)c4ccccc4)cc3)o2)s1	3%	12%	-5%	0.79µM*	-1	-7%	6
NC(=O)CC(NC(=O)Cc1ccc(Cl)cc1)c1ccc(NCCc2ccccc2F)c([N+](=O)[O-])c1 (stereo unspecified)	-1%	23%	-17%	4µM*	1	0%	-9
O=S(=O)(c1ccc2c(c1)OCCO2)N1CCN(S(=O)(=O)c2ccc3c(c2)OCCO3)CC1	-3%	5%	/	/	/	/	5
O=S(=O)(NCCNS(=O)(=O)c1c(F)cccc1F)c1ccc2c(c1)OCCO2	3%	-5%	/	/	1	/	-2
COc1cccc(NC(=O)Nc2cccn(Cc3ccc(C)cc3)c2=O)c1	1%	4%	2%	0%	-1	3%	/
Cc1cc2c(s1)c1cnn(Cc3cccc(F)c3F)c(=O)c1n2C	/	7%	/	/	/	/	-8
Cc1ccc(S(=O)(=O)N(Cc2ccccc2)c2ccccc2C(=O)Nc2ccccc2C(=O)NCc2ccco2)cc1	-2%	15%	2%	-1%	-2	?	/
COc1cccc(CNC(=O)CCC2CCCN(C(=O)c3cc(C4CC4)[nH]n3)C2)c1 (stereo unspecified)	6%	-3%	?	3.5µM*	0	1%	-4
COc1ccc(S(=O)(=O)N2CCC(C(=O)NCc3cccc(OC)c3)CC2)cc1	0%	-4%	-17%	1.6µM*	-2	-2%	0
Cc1ccc2c(C(=O)CNc3nccs3)c[nH]c2c1	/	/	/	/	/	1%	/
